Assay outcomes from PubChem.
C8 TRAIL sens: sensitizes caspase-8 expressing cells to TRAIL; NB7+C8 cells + TRAIL, ATPlite viability luminescence; inhibition (viability loss, TRAIL sensitization), % at 10 µM; 360,000 compounds, 1% hits;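 active means compounds causing at least 50% loss of cell viability in the single-dose screen, relative to plate controls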
Platelet DG rel: modulates dense granule release in human platelets; human platelet-rich plasma, SFLLRN dense granule ATP release, luminescence; 300,000 compounds, 0.22% hits; inhibition, %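 (compounds screened at 7.5 µM in platelet-rich plasma)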; AID 1663;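 active means mean replicate score, as percent of positive control, at or above 50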
HSP90 refold inh: inhibitors of HSP90 luciferase refolding in rabbit reticulocyte lysate; 290,000 compounds, 0.91% hits; luciferase refolding luminescence, 3 h; AID 1789; inhibition, % at 5.6 µM;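 active means inhibition above the screen-wide mean plus 3 SD, computed separately per campaign, cut at about 16% in these data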;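 further: 0% = DMSO wells and 100% = 60 µM geldanamycin wells; inhibitors lower the luminescence because luciferase stays unfolded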
TROY signal inh: inhibitors of TROY-dependent NF-kB signaling; Q293 LMP1-TROYcd NF-kB luciferase reporter, 4 h; inhibition, % at 10 µM; 360,000 compounds, 0.98% hits;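 active means compounds whose plate-normalised and pattern-corrected inhibition of the luciferase reporter signal at the single screening dose is 50% or more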
TWEAK Fn14 block: TWEAK-Fn14 signaling inhibition; TWEAK-stimulated Fn14 reporter cells, luciferase luminescence, 8 h; inhibition, % at 10 µM; 360,000 compounds, 2% hits; AID 1159606; in the data active means inhibition above about 50%
PPC-1+TRAIL kill: PPC-1 cancer cell killing with TRAIL present | PPC-1 cells + TRAIL, ATPLite viability luminescence | cell killing (% activity), % at 4 µM or 5 µM | 220,000 compounds, 0.41% hits | AID 1443;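 active means cell killing above 50% in the first pass at 4 µM, then a duplicate retest at 5 µM averaging 50% or more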;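 further: plate controls were cells with TRAIL plus DMSO for no effect and medium-only wells lacking cells for full effect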
Numbers without * were called inactive; · = not tested or not shown; ! = not confirmed by another sample. Most compounds without a hit are left out; they make up all but 3.5% or so of the library.

SMILES	C8 TRAIL sens	Platelet DG rel	HSP90 refold inh	TROY signal inh	TWEAK Fn14 block	PPC-1+TRAIL kill
CCC(=O)n1nc(-c2ccc(Cl)cc2)nc1SC	11	1	1	-31	77*	10
CC(C)Sc1nc(SCC(=O)O)c2c3c(sc2n1)COC(C)(C)C3	5	4	8	-44	-15	5
Cc1ccc(Cl)cc1-n1ncc2c(NNC(=O)c3ccco3)ncnc21	-17	0	-8	-2	63*	-10
O=C1C=C(N2CCOCC2)c2ccccc2C1=O	93*	-2	11	12	10	·
Cc1c(C(=O)N2CCN(c3ccc(F)cc3)CC2)sc2ncnc(N3CCN(c4ccccn4)CC3)c12	17	8	1	53*	60*	·
Cc1ccc(S(=O)(=O)N2[C@@H](c3ccc(Br)cc3)C(C(=O)O)=CC[C@H]2c2ccc(C(C)C)cc2)cc1	3	·	·	70*	21	·
COc1cc(/C=N/Nc2nncc3ccccc23)cc(OC)c1OC	31	11	2	-23	-31	·
CCCCC#Cc1ccc2c(c1)COc1c3ccccc3nn1-2	11	5	·	-45	11	12
COc1ccc(-c2csc(NC(=O)c3ccccc3NS(=O)(=O)c3ccc(F)c(F)c3)n2)cc1	41	-16	-16	69*	74*	19
CC1(C)NC(=O)N(CCC(=O)Nc2ccc(C(C)(C)C)cc2)C1=O	13	·	·	-11	13	·
CCCSc1nc(C)c(-c2csc(C(C#N)=C3CCCC3)n2)cc1C#N	-36	-8	3	-10	64*	36
CC(C)N1CC23C=CC(O2)C(C(=O)OCc2ccccc2)C3C1=O (centres undefined)	-7	1	0	1	-8	·
COc1cc2cnc(CCO[C@H]3CCCCO3)cc2cc1OC	23	·	·	52*	31	·
O=[N+]([O-])c1cc(/C=N/Nc2nc3ccccc3[nH]2)c(O)cc1O	·	6	0	·	·	53*
Cn1nnnc1SCc1csc(Nc2ccccc2)n1	-9	-1	3	-11	4	8
CCCCc1ccc(C2C3=C(CC(C)(C)CC3=O)NC3=C2C(=O)c2ccccc23)cc1 (centres undefined)	12	-1	0	33	57*	-3
COc1ccc(C2=Nn3c(nnc3-c3ccccc3Cl)SC2)cc1OC1CCCC1	8	·	·	53*	8	·
COc1cccc(NC(=O)COc2ccc(Br)c(C)c2)c1	3	-2	-4	-25	-22	·
COC(=O)c1sc(NC(=S)NC(=O)c2ccccc2C)nc1C	51*	0	0	-25	-26	2
Nc1nc2c(ncn2[C@@H]2O[C@H](CNC(=O)[C@H](N)C3CCCCC3)[C@@H](O)[C@H]2O)c(=O)[nH]1	-1	·	·	7	8	·
O=C(C[C@@H]1CC[C@@H]2[C@H](COC[C@H](O)CN2C(=O)Nc2ccc(F)cc2)O1)NCCc1ccncc1	-4	·	·	·	·	·
CCC(C)Oc1cc(-c2ccnc(Nc3cccc(Cl)c3)n2)ccn1 (centres undefined)	35	12	·	44	91*	2
COc1ccc(Sc2ccc(-c3nc4cnccn4c3NC3CCCCC3)cc2OC)cc1	23	·	·	31	62*	·
COc1ccc(C(=O)/C=C/C(=O)N(CC(=O)NC2CCCCC2)Cc2ccccc2OC)c(O)c1	26	21	-6	91*	91*	12
Cc1ccc(C(=O)NC(=S)Nc2cccnc2Cl)cc1	24	7	3	44	73*	·
SMILES	C8 TRAIL sens	Platelet DG rel	HSP90 refold inh	TROY signal inh	TWEAK Fn14 block	PPC-1+TRAIL kill
CC(=O)c1cccc(-n2nnnc2SCC(=O)N2CCCC2)c1	-10	50*	-5	8	-10	-24
O=C(CCl)N(CCc1ccccc1)CCc1ccccc1	95*	0	4	1	9	·
CS(=O)(=O)c1ccc(-c2csc(C(O)c3cccc(Cl)c3)n2)cc1 (centres undefined)	-4	·	·	14	-5	·
O=C(Nc1cc(S(=O)(=O)N2CCCCC2)ccc1Cl)c1ccccc1NS(=O)(=O)c1ccc(F)cc1	45	9	-2	52*	65*	24
Nc1ccc(-c2cc3ccccc3oc2=O)cc1	8	1	2	60*	82*	·
COc1ccc(C2=NN(C(=O)COC(=O)c3ccc(S(C)(=O)=O)c([N+](=O)[O-])c3)C(c3ccco3)C2)cc1 (centres undefined)	90*	·	·	16	69*	·
Nc1nc(CSC(=S)N2CCN(c3ccccc3)CC2)nc(Nc2ccc(F)cc2)n1	7	-18	0	6	50*	32
CCc1ccc(/C=C/C(=O)C2C(=O)c3ccccc3C2=O)cc1	91*	9	4	-44	1	24
COc1cc(/C=C/C(=O)c2ccc(F)cc2)cc(OC)c1OC	-21	0	0	26	84*	35
C=C(C)CN(CC)c1nc(N)c2c(N)nc3c(c2c1C#N)CC(=O)N3C12CC3CC(CC(C3)C1)C2	18	8	3	22	9	-2
COc1ccc(OC)c(NC(=O)C2(C)CCN2C(=O)Cc2ccc(Cl)cc2Cl)c1 (centres undefined)	-7	·	·	13	65*	·
COC(=O)c1ccccc1NC1=C/C(=N\S(=O)(=O)c2cccs2)c2ccccc2C1=O	80*	-4	4	51*!	99*	4
O=C(OCc1cccc(C(F)(F)F)c1)c1cc([N+](=O)[O-])ccc1N1CCOCC1	-2	-1	·	-7	-16	·
O=[N+]([O-])c1cc(S(=O)(=O)N2CCCC2)ccc1N/N=C1/CCCc2ccccc21	7	7	-2	18	64*	13
CCOc1ccc(S(=O)(=O)N(CC)CC(=O)NCc2cccnc2)cc1	7	-11	-4	-13	-18	·
O=C(NCc1ccncc1)[C@@H]1CCCN1C(=O)[C@@H]1CCCN1C(=O)c1c(F)cccc1F	-9	·	·	0	18	·
Cc1ccc(C(=O)/C=C/Nc2ccccc2C(N)=O)o1	37	1	1	-66	6	0
O=C(NCCc1ccccc1)C1C(=O)Nc2ccccc2C(=O)N1C1CCCCC1 (centres undefined)	12	·	·	·	·	·
O=C(COC(=O)c1ccc([N+](=O)[O-])o1)Nc1ccc(F)cc1	13	·	·	-5	5	·
O=NN(C(=O)NCc1cccnc1)C1CCCCC1	-3	·	·	58*	4	·
O=c1/c(=C\c2cccn2-c2ccccc2)sc2nc3ccccc3n12	2	·	-4	45	61*	1
COc1ccc(C(=O)N/C(=C/c2cccnc2)C(=O)N2CCCCCC2)cc1OC	15	-4	-7	-32	13	·
CC(C)n1cnc2c(NCc3ccccc3)cc(N[C@H](C)CO)cc21	60*	·	·	7	2	·
N/C(=N\OC(=O)c1cc(Cl)ccc1Cl)c1cccnc1	6	-1	6	-29	-3	2
COc1ccc2nc(Nc3sc4c(c3C(N)=O)CCCC4)sc2c1	19	·	-2	58*	42	22
